Screening results as filed in PubChem.
NCOA1 inh – inhibits human SRC1 coactivator; actives 0.12% (n = 360,000); inhibition, % at 3.6 µM; HEK293 GAL4-SRC1 luciferase reporter, luminescence;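 active = inhibition above the campaign mean plus 3 SD, with each screening campaign given its own cutoff, cut at about 60% in these data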
LRH-1 inv ag – inverse agonists of human LRH-1 (NR5A2); O00482; HEK293T StAR-luciferase reporter, LRH-1 transfected, 24 h; inhibition, % at 3.6 µM; actives 0.13% (n = 360,000); AID 602396;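 active = inhibition above the mean inhibition of all tested compounds plus 3 SD, cut at about 73% in these data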
Target sequence (O00482 whole entry, looked up): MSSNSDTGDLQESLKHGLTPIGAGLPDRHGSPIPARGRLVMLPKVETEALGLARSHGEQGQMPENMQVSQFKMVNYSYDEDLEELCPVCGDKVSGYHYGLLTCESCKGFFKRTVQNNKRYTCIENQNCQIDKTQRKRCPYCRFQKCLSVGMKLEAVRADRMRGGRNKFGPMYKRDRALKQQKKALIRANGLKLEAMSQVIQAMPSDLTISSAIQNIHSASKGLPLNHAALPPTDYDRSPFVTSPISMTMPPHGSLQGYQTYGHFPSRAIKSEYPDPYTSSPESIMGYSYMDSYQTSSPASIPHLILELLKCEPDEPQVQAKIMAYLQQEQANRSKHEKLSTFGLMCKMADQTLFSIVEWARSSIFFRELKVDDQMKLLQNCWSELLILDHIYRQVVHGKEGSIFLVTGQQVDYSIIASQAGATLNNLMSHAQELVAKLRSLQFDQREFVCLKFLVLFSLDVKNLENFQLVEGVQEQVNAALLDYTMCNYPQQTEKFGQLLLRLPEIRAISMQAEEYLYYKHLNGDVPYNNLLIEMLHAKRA
LMP1 NFkB inh – Epstein-Barr LMP1 NF-kappaB reporter inhibition. LMP1-induced NF-kappaB luciferase reporter cells, luminescence. inhibition, % at 12.5 µM. actives 0.69% (n = 350,000). AID 504558; in the data active = inhibition above about 41%
NCOA2 inhibitor – human SRC2 (NCOA2) inhibition; inhibition, % at 9 µM; HEK293 GAL4-SRC2 luciferase reporter, luminescence; actives 0.17% (n = 370,000); Q15596;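 active = inhibition above the mean inhibition of all tested compounds plus 3 SD, set per campaign, cut at about 52% in these data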
NCOA3 inh – human NCOA3 inhibition. inhibition, % at 3.6 µM. HEK293 GAL4-SRC3 luciferase reporter, luminescence. AID 588352. actives 0.17% (n = 360,000). Q9Y6Q9;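 active = inhibition above a per-campaign cutoff, the mean of all compounds plus 3 SD, cut at about 60% in these data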;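 note: higher means less SRC3-driven luciferase light from the GAL4 reporter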
Each line names hits and unclear results; the compound was inactive in the other large screens; ! = a repeat was not active. A selection: hits, their analogues and other compounds. The true share with any hit is near 0.78%.

O=C(CSc1nnc(-c2ccccn2)n1-c1ccccc1)Nc1ccccc1-c1ccccc1	none (no result: NCOA1 inh, LRH-1 inv ag, LMP1 NFkB inh, NCOA3 inh)
CCOc1ccc(-n2c(SCC(=O)Nc3ccc4c(c3)c3ccccc3n4CC)nnc2-c2cccnc2)cc1	none (no result: NCOA1 inh, LRH-1 inv ag, LMP1 NFkB inh, NCOA3 inh)
CCn1c(Cc2cccs2)nnc1SCC(=O)c1ccc(Cl)cc1	none (no result: NCOA1 inh, LRH-1 inv ag, LMP1 NFkB inh, NCOA3 inh)
O=C1C=Cc2cccc3ccc(O)c1c23	LMP1 NFkB inh 44
Cc1ccc(-c2noc(CCC(=O)NCC3CCCO3)n2)cc1 (configuration not stated)	none
CCc1ccc(/C=N/NC(=O)c2ccccn2)cc1	LMP1 NFkB inh 49
Cc1ccc2nc(NNC(=O)c3ccc4c(c3)OCCO4)sc2c1	none
O=C(O)CCSc1ncnc2sc(-c3ccccc3)cc12	NCOA2 inhibitor 81
CCOc1ccc(NC(=O)c2cnsn2)cc1	LMP1 NFkB inh 56
CCOc1ccc(C(=O)Nc2cc(C)ccn2)cc1	LMP1 NFkB inh 53.1
CCc1noc(C)c1C(=O)N(C)CC(=O)Nc1cccc(OC)c1	LMP1 NFkB inh 68
Cc1cccc(NC(=O)n2ccc3ccc(-c4ccc5cc[nH]c5c4)cc32)c1	none (no result: NCOA1 inh, LRH-1 inv ag, LMP1 NFkB inh, NCOA3 inh)
CSc1nc(N)nc2c1ncn2CC(=O)NCc1ccc2c(c1)OCO2	none
N#CCC(=O)Nc1ccc(C(=O)OCC(=O)C23CC4CC(CC(C4)C2)C3)cc1	none
COc1cccc2c1C1COC3C4CC(C(=O)O)C(C(C2)N13)N4C (configuration not stated)	LRH-1 inv ag 88
C#CCNC(=O)C[C@H]1C[C@@]2(C(=O)OC)C(=C[C@H](C3CCCC3)O[C@@H]2C)N(Cc2cccc3ccccc23)C1=O	none (no result: NCOA1 inh, LRH-1 inv ag, LMP1 NFkB inh, NCOA3 inh)
COC(=O)c1ccccc1NC(=O)COC(C)=O	none
CCN(CC)CCNC(=O)c1ccc2c(c1NCCO)C(=O)c1ccccc1C2=O	NCOA3 inh 63 (no result: LMP1 NFkB inh)
C=C(C(=O)c1ccccc1)C(NC(C)(C)C)c1ccccc1 (configuration not stated)	LRH-1 inv ag 73, LMP1 NFkB inh 91, NCOA2 inhibitor 60
Cc1ccc(NC(=O)CSc2nc(C)cc(=O)[nH]2)c(C)c1	none (no result: NCOA1 inh, LRH-1 inv ag, LMP1 NFkB inh, NCOA3 inh)
CCc1cc2c(N3CCN(c4ccccc4)CC3)ncnc2s1	LMP1 NFkB inh 44
CCCC(=O)OC12CCCN(C1)/C(=C/c1ccc(OC)cc1)C2 (configuration not stated)	none (no result: NCOA1 inh, LRH-1 inv ag, LMP1 NFkB inh, NCOA3 inh)
N#CCC[C@@H]1CC[C@]2(CCCN(S(=O)(=O)C3CCCCC3)C2)O1	none (no result: NCOA1 inh, LRH-1 inv ag, LMP1 NFkB inh, NCOA3 inh)
Nc1ccc(-c2cnc(N)c(C(=O)c3cccnc3)n2)cn1	NCOA1 inh 69, LMP1 NFkB inh 67, NCOA3 inh 70 (no result: NCOA2 inhibitor)
O=C(Nc1ccc2c(c1)OCO2)OC1CCC12CCC(c1ccccc1)CC2 (configuration not stated)	none (no result: NCOA1 inh, LRH-1 inv ag, LMP1 NFkB inh, NCOA3 inh)
CC(CCN1CCC(C(O)(c2ccccc2)c2ccccc2)CC1)Oc1cc(F)cc(C#N)c1 (configuration not stated)	none (no result: NCOA1 inh, LRH-1 inv ag, LMP1 NFkB inh, NCOA3 inh)
CNC(=O)C1=NCCCc2cc(OC)c(OC)cc21	LMP1 NFkB inh 64.2
COc1ccc(NC(=O)Cn2c(=O)n(CC3CCCO3)c(=O)c3cc(OC)c(OC)cc32)c(OC)c1 (configuration not stated)	none
Brc1ccc(-c2nn3c(-c4ccccc4)nnc3s2)o1	none (no result: NCOA1 inh, LRH-1 inv ag, LMP1 NFkB inh, NCOA3 inh)
CC(=O)c1ccc(S(=O)(=O)Nc2cccc(-c3ccc4nncn4n3)c2)cc1	LMP1 NFkB inh 58
COc1ccc(-c2cc(=O)[nH]c3ccccc23)cc1	none
COc1ccc(-c2n(CC(=O)OC3CC(C)CCC3C(C)C)c3ccccc3[n+]2C)cc1 (configuration not stated)	NCOA3 inh 70
CCS(=O)(=O)Nc1ccc2c(c1)C(=O)N(C)[C@@H]1CC[C@H](CC(=O)NCCOC)O[C@H]1CO2	none (no result: NCOA1 inh, LRH-1 inv ag, LMP1 NFkB inh, NCOA3 inh)
O=C(C1=C(c2ccccc2)C(=O)c2ccccc2C1=O)c1ccccc1	LMP1 NFkB inh 90, NCOA2 inhibitor 57, NCOA3 inh 82
O=c1[nH]c2cc([N+](=O)[O-])ccc2c2ccccc12	none
CCOc1ccc(NC(=O)Cn2cc(C(C)=O)c3ccccc32)cc1	none
CSc1ccccc1NC(=O)CN1CCCCC1C (configuration not stated)	LMP1 NFkB inh 55
CCC(Oc1ccccc1)C(=O)NC1CCSC1=O (configuration not stated)	LMP1 NFkB inh 66
Cc1cccc(-n2ncc3c(N4CCOCC4)ncnc32)c1	LMP1 NFkB inh 66
Cn1cccc1/C=N/n1c(-c2ccc(Cl)cc2)n[nH]c1=S	none
Cc1ccc2nc(NNC(=O)c3ccc(S(=O)(=O)N4CCc5ccccc5C4)cc3)sc2c1	LMP1 NFkB inh 59.3
COC(=O)[C@]12C[C@H](CC(=O)NCCCCc3ccccc3)C(=O)N(Cc3ccco3)C1=C[C@H](C(C)C)O[C@@H]2C1CC1	none (no result: NCOA1 inh, LRH-1 inv ag, LMP1 NFkB inh, NCOA3 inh)
COc1cc2c(=O)n(CC3CCCO3)c(=O)n(CC(=O)Nc3cccc(Cl)c3)c2cc1OC (configuration not stated)	LMP1 NFkB inh 85
COc1ccc(/C=N/Nc2cc(C)nc3ccc(OC)cc23)c(OC)c1	LMP1 NFkB inh 70.2
CC(C)[C@H](NC(=O)[C@H](Cc1ccccc1)NC(=O)OC(C)(C)C)C(=O)N1CCC2CCN(S(=O)(=O)c3ccccc3)CC21 (some centres not stated)	none (no result: NCOA1 inh, LRH-1 inv ag, LMP1 NFkB inh, NCOA3 inh)
CN1OC[C@@H]2CN[C@H](c3ccc(-c4ccc(C#N)cc4)cc3)C[C@@H]21	none
COc1ccc(C(=O)NOCc2ccccc2)cc1	LMP1 NFkB inh 48
COc1cccc(NC(=O)c2cnsn2)c1	none (no result: NCOA2 inhibitor)
O=C(OCCC12CC3CC(CC(C3)C1)C2)c1ccc(NCc2cc(O)ccc2O)cc1	NCOA2 inhibitor 94, NCOA3 inh 74
COC(=O)C1=C(C)NC(C)=C([N+](=O)[O-])C1c1ccccc1C(F)(F)F (configuration not stated)	LMP1 NFkB inh 55!
COC(=O)[C@H](C(C)C)N(Cc1cn(Cc2ccc(C)cc2)nn1)S(=O)(=O)c1ccccc1Br	none (no result: NCOA1 inh, LRH-1 inv ag, LMP1 NFkB inh, NCOA3 inh)
O=C(OCC(F)(F)F)c1cccc(COc2ccc3ccccc3c2)c1	LMP1 NFkB inh 79
COC(=O)c1ccccc1NC(=O)CC(=O)Nc1ccccc1C(=O)OC	LMP1 NFkB inh 50
CC(C)CC(=O)N1CCc2cc(S(=O)(=O)N(C)Cc3ccco3)ccc21	none (no result: NCOA1 inh, LRH-1 inv ag, LMP1 NFkB inh, NCOA3 inh)
CCn1nc(C(=O)Nc2nc(-c3ccccn3)cs2)c2ccccc2c1=O	LMP1 NFkB inh 42
Cc1cnc(NC(=O)c2ccc(OCC3CCCO3)cc2)s1 (configuration not stated)	LMP1 NFkB inh 47.1
COc1cccc(-c2ccc(CC[C@H]3O[C@H]4CC[C@@H](CO)O[C@H]4C[C@H]3NC(=O)c3cnccn3)cc2)c1	none (no result: NCOA1 inh, LRH-1 inv ag, LMP1 NFkB inh, NCOA3 inh)
